High-throughput results: PubChem BioAssay, Sanford-Burnham Center for Chemical Genomics
HIF-2a block – HIF-2a reporter inhibitors, primary screen, luminescence, 786-0 RCC cells | 0.72% of 360,000 active | inhibition, % at 18.8 µM | 786-0 RCC cells HIF-2a reporter, luciferase luminescence, overnight;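 active means inhibition of the luminescence signal of 40% or more relative to plate controls, in a single-dose primary screen at 18.75 µM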
CF NFkB inh – inhibitors of PAF-induced NF-kB signaling, primary screen, cell-based, GFP fluorescence, uHTS | KKLEB NF-kB-GFP reporter, GFP fluorescence overnight | inhibition, % at 5 µM | 0.86% of 360,000 active;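 active means at least 50% inhibition at 5 µM, scaled per plate between neutral and stimulator controls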;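 further: PAF is a Pseudomonas aeruginosa culture filtrate used as stimulus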
Peg3 promoter – Peg3 promoter-driven luciferase inhibitors, primary screen, cell-based, HeLa, luciferase luminescence. HeLa PEG-Prom luciferase reporter, overnight. inhibition, % at 20 µM. 1.7% of 360,000 active. AID 588405, 2011;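 active means inhibition of at least 50% at 20 µM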
KKLEB cytotox – cytotoxicity in KKLEB CF airway cells, primary screen, cytotoxicity control for CF NF-kB inhibitor project, cell-based, uHTS, fluorescence assay plates. 0.36% of 360,000 active. activity change (cytotoxicity), % at 5 µM. KKLEB CF airway cells viability, ATPlite luminescence, overnight; stronger effect = lower value; cells stimulated with P. aeruginosa culture filtrate;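 active means corrected activity change at or below -50% at 5 µM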
TROY NFkB inh – inhibitors of TROY-driven NF-kB signaling, primary screen, Q293 LMP1-TROYcd cells, NF-kB luciferase, uHTS; Q293 LMP1-TROYcd NF-kB luciferase reporter, 4 h; inhibition, % at 10 µM; 0.98% of 360,000 active; AID 1347056, 2019;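 active means compounds whose plate-normalised and pattern-corrected inhibition of the luciferase reporter signal at the single screening dose is 50% or more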
TWEAK Fn14 block – inhibitors of TWEAK-Fn14 signaling, primary screen, luciferase reporter cells, uHTS; TWEAK-stimulated Fn14 reporter cells, luciferase luminescence, 8 h; inhibition, % at 10 µM; 2% of 360,000 active; in the data active means inhibition above about 50%
Each line names hits and unclear results; the compound was inactive in the other large screens. Sampled rows, rich in hits. Any-hit rate of the full collection: about 3.9%.

CCOc1ccc(C(CN2CCOCC2)C(C)=O)cc1OC (centres undefined)	Peg3 promoter 58
COc1ccc(NC(=O)N2C3CCCC2CC(NC(=O)C2CC2)C3)cc1 (centres undefined)	TWEAK Fn14 block 77.0
CCOc1ccccc1NC(=O)CSc1nc2nc(-c3cccs3)cc(C(F)(F)F)c2c(=O)[nH]1	TROY NFkB inh 63
COc1cccc(C(=O)/C=C/c2ccc(N3CCCCC3)c([N+](=O)[O-])c2)c1	Peg3 promoter 66.2
COc1ccc(-c2csc3ncnc(Cl)c23)cc1	none
Cc1ccc(NS(=O)(=O)c2ccc(NC(=O)c3ccc(-c4ccccc4)cc3)cc2)c(C)c1	none
O=C(O)c1ccccc1NC(=O)C(c1ccccc1)c1ccccc1	none
OCCN1CCN(Cc2cc(Cl)c3cccnc3c2O)CC1	none
Cc1nc2sc(-c3ccccc3)cc2c(=O)[nH]1	TWEAK Fn14 block 56.5
Cc1cccc(N(CC(=O)NC(C)C)C(=O)CCC(=O)Nc2ccccn2)c1	none
COc1ccc(NC(=O)C2c3ccccc3OCC(=O)N2Cc2cccnc2)cc1 (centres undefined)	none (no result: CF NFkB inh, Peg3 promoter, KKLEB cytotox)
COC(=O)C1=C(C)N(Cc2ccccc2)C(=NCc2ccccc2)N[C@H]1c1ccccc1	Peg3 promoter 92
COc1ccc(C[C@H]2CN3C(=NC[C@@H]3Cc3ccccc3)N2CCNC(=O)CCC2CCCCC2)cc1	Peg3 promoter 99
Cc1cc(C)n(-c2ncnc3sc4c(c23)CC(C)CC4)n1 (centres undefined)	none
Cc1ccc(NC(=O)c2noc3c2CCCCC3)cc1	TWEAK Fn14 block 51
CCN(CC)CCC(=O)N1C/C(=C/c2ccccc2)C(=O)/C(=C\c2ccccc2)C1	HIF-2a block 83, CF NFkB inh 86, Peg3 promoter 94, TROY NFkB inh 63, TWEAK Fn14 block 107
O=c1[nH]c(C2CCN(S(=O)(=O)c3ccccc3F)CC2)nc2c1nnn2Cc1ccc2c(c1)OCCO2	Peg3 promoter 60
CCOC(=O)c1ccc(Oc2nc(SC)nc(N(C)C)n2)cc1	TWEAK Fn14 block 73.5 (no result: TROY NFkB inh)
CC(=O)/C=C/c1ccc2ccccc2n1	Peg3 promoter 103, TWEAK Fn14 block 64
Cc1ccc(C)c(Cn2nnc3c(=O)[nH]c(C(=O)NCc4ccco4)nc32)c1	none
Cc1ccc(S(=O)(=O)c2cc3ccc(O)cc3oc2=O)cc1C	none
Cc1csc(NC(=O)C2CCCC2)n1	TWEAK Fn14 block 62.2 (no result: TROY NFkB inh)
Cc1ccc(NC(=O)c2ncn(CC(=O)N[C@H](C)c3cccc4ccccc34)n2)cc1C	none
CN1CCN(CC(O)COc2ccc(C34CC5CC(CC(C5)C3)C4)cc2)CC1 (centres undefined)	Peg3 promoter 105
O=C1OCCC1Sc1nnc(-c2ccc(Br)cc2)o1 (centres undefined)	HIF-2a block 47, TWEAK Fn14 block 59
CC(C)c1ccccc1NC(=O)COC(=O)CCN1C(=O)/C(=C\C=C\c2ccccc2)SC1=S	HIF-2a block 82, TWEAK Fn14 block 72
COc1ccc(NC(=O)C2CCCN(S(=O)(=O)c3c(C)[nH]c(=O)[nH]c3=O)C2)cc1 (centres undefined)	none
Fc1ccc(N=C2NN=C(c3cc(F)ccc3F)CS2)cc1	none
CCN(CC)c1ccc(/C=C2\C(=O)N(c3nnc(C)c(=O)[nH]3)N=C2C)cc1	TWEAK Fn14 block 74.8
Cc1ccc(O)c(C(=O)c2cnn(-c3ccccc3)c2)c1	none
COc1ccc(/C=C/c2cc(C(=O)O)c3ccccc3n2)cc1	TWEAK Fn14 block 77.0
CCN(CC(=O)Nc1ccc2c(c1)OCCO2)C(=O)COc1cc(C)ccc1Cl	TWEAK Fn14 block 87.2
COc1ccc(-c2cc(-c3ccccc3)no2)cc1	TWEAK Fn14 block 69
O=C(C1=C[C@H](c2ccc(Br)cc2)C[C@H](OCc2ccc(CO)cc2)O1)N1CCN(Cc2ccc3c(c2)OCO3)CC1	none
COc1ccc(NC(=O)CSc2ccc(NC(C)=O)cc2)cc1S(=O)(=O)N1CCOCC1	none
CCC(=O)N(C1=C(NC)C(=O)c2ccccc2C1=O)C(C)C	TWEAK Fn14 block 61
COc1cc(CN2CCCC(C(=O)N3CCc4ccccc4C3)C2)cc(OC)c1OC (centres undefined)	none
N#Cc1c(C(F)(F)F)cc(-c2ccccc2)nc1SCCN1CCOCC1	none
Cc1cc(NC(=O)c2cccc(S(=O)(=O)N(C)C)c2)n(-c2ccccn2)n1	none
CN(C)CCNC(=O)c1scc2c1CCCC2	none
CSc1nc2cc(Oc3cccc(Cl)c3Cl)c(Cl)cc2[nH]1	TROY NFkB inh 56
Cc1c(OC(C)C(=O)NCCCN2CCOCC2)ccc2c1oc(=O)c1ccccc12 (centres undefined)	none
C=CCN(C(=O)CSc1nc2c(sc3ccccc32)c(=O)n1CCN(CC)CC)c1ccccc1	Peg3 promoter 63.6
CC(C)(C)c1ccc(NC(=S)NCc2cccnc2)cc1	none
CC1C/C(=C\c2cccnc2)C(=O)/C(=C/c2cccnc2)C1 (centres undefined)	HIF-2a block 93, CF NFkB inh 105, Peg3 promoter 107, KKLEB cytotox -96, TROY NFkB inh 52, TWEAK Fn14 block 103
COc1ccc(-c2[nH]ncc2/C=C(/C#N)C(=O)NC2CCCCCC2)cc1	Peg3 promoter 50
CCN(CC)S(=O)(=O)c1ccc2[nH]cc(C(=O)NCCC3=CCCCC3)c(=O)c2c1	TWEAK Fn14 block 58.5
CCCCCCCN(C(=O)CCl)c1cccc(C)c1	CF NFkB inh 78, KKLEB cytotox -87
CCN(Cc1ccccc1)C(=O)CCNS(=O)(=O)c1cc(Br)cnc1N	none
COC(=O)c1cc(=O)n(CCc2ccc(OC)cc2)c(=Nc2ccc(F)c(Cl)c2)s1	Peg3 promoter 82
Cc1ccc(C(=O)NNC(=O)c2ccc(S(=O)(=O)N3CCCCC3)cc2)cc1	none
O=C1/C(=C/c2ccncc2)CCc2ccccc21	none
CCc1ccc(-n2c(SCC(=O)c3ccc4c(c3)NC(=O)CO4)nc3ccccc3c2=O)cc1	none
CCOC(=O)CSc1nc2cccnc2n1-c1ccc(F)cc1	TROY NFkB inh 61
C=CCOC(=O)/C(=C\c1ccccc1)NC(=O)c1ccc(C)cc1	TROY NFkB inh 50.9
COc1ccc(N(CC(=O)NC2CCCC2)C(=O)CCC(=O)Nc2cc(C)on2)cc1OC	none
